Test system: K562 SF3B1 K700E vs K562 SF3B1 WT
Experiment: surviving fraction ratio K562 SF3B1 K700E / K562 SF3B1 WT (each relative to DMSO); higher = less selective killing of SF3B1 K700E cells
Conditions: 5 days
In short: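 Each value is the mutant-to-wild-type ratio of surviving fractions, with both fractions normalised to DMSO and viability read by CellTiter-Glo. Isogenic K562 cells with an engineered mutant allele and their matched wild-type counterparts were seeded at 250 cells per well in 384-well plates. After 24 h, an in-house 80-compound library was added at 0.5, 1, 5, 10, 50, 100, 500 and 1,000 nM, followed by 5 d of continuous culture.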

Row | SMILES | surviving fraction ratio K562 SF3B1 K700E / K562 SF3B1 WT (0.5nM) | surviving fraction ratio K562 SF3B1 K700E / K562 SF3B1 WT (1nM) | surviving fraction ratio K562 SF3B1 K700E / K562 SF3B1 WT (5nM) | surviving fraction ratio K562 SF3B1 K700E / K562 SF3B1 WT (10nM) | surviving fraction ratio K562 SF3B1 K700E / K562 SF3B1 WT (50nM) | surviving fraction ratio K562 SF3B1 K700E / K562 SF3B1 WT (100nM) | surviving fraction ratio K562 SF3B1 K700E / K562 SF3B1 WT (500nM) | surviving fraction ratio K562 SF3B1 K700E / K562 SF3B1 WT (1000nM)
1 | Cc1ccc(NC(=O)c2ccc(CN3CCN(C)CC3)cc2)cc1Nc1nccc(-c2cccnc2)n1 [imatinibmesylate] | 0.696 | 0.74 | 0.733 | 0.692 | 0.55 | 0.617 | 1.5 | 1.1
2 | Cn1c(=O)n(-c2ccc(C(C)(C)C#N)cc2)c2c3cc(-c4cnc5ccccc5c4)ccc3ncc21 | 0.991 | 0.985 | 0.8 | 0.854 | 0.811 | 0.838 | 1.28 | 1.45
3 | COc1cc2c(cc1O)CC[C@@H]1[C@@H]2CC[C@]2(C)[C@@H](O)CC[C@@H]12 [2-methoxyestradiol] | 0.765 | 0.733 | 0.666 | 0.851 | 0.706 | 0.595 | 0.626 | 1.48
4 | COc1cc2nccc(Oc3ccc(NC(=O)NC4CC4)c(Cl)c3)c2cc1C(N)=O [Lenvatinib] | 0.728 | 0.787 | 0.763 | 0.755 | 0.815 | 0.834 | 0.71 | 0.674
5 | CN1CCN(c2nc(C3=C(c4c[nH]c5ccccc45)C(=O)NC3=O)c3ccccc3n2)CC1 [Sotrastaurin/AEB071] | 0.816 | 0.804 | 0.847 | 0.854 | 0.889 | 0.979 | 0.955 | 0.896
6 | CC1(C)CC(=O)c2c(C(F)(F)F)nn(-c3ccc(C(N)=O)c(N[C@H]4CC[C@H](OC(=O)CN)CC4)c3)c2C1 | 0.983 | 0.972 | 0.763 | 0.719 | 1.18 | 2.16 | 1.09 | 1.16
7 | CCN(CC)CCNC(=O)c1c(C)[nH]c(/C=C2\C(=O)Nc3ccc(F)cc32)c1C [sunitinib] | 1.09 | 1.08 | 0.928 | 1.33 | 0.86 | 1.2 | 0.73 | 0.857
8 | COc1cc2nccc(Oc3ccc(NC(=O)C4(C(=O)Nc5ccc(F)cc5)CC4)cc3)c2cc1OC [Cabozantinib] | 0.718 | 0.805 | 0.831 | 0.71 | 0.733 | 0.704 | 0.503 | 0.686
9 | CN(Cc1cnc2nc(N)nc(N)c2n1)c1ccc(C(=O)N[C@@H](CCC(=O)O)C(=O)O)cc1 [methotrexate] | 0.824 | 0.836 | 0.971 | 2.8 | 3.75 | 4.08 | 3.5 | 3.58
10 | CNC(=O)c1ccc(N2C(=S)N(c3ccc(C#N)c(C(F)(F)F)c3)C(=O)C2(C)C)cc1F | 0.896 | 0.933 | 0.864 | 1.07 | 0.871 | 0.847 | 0.769 | 0.98
11 | COc1cc2c(Oc3ccc(NC(=O)C4(C(=O)Nc5ccc(F)cc5)CC4)cc3F)ccnc2cc1OCCCN1CCOCC1 [Foretinib] | 0.742 | 0.75 | 0.797 | 0.729 | 0.775 | 0.561 | 1.02 | 0.913
12 | CC[C@@H]1C(=O)N(C)c2cnc(Nc3ccc(C(=O)NC4CCN(C)CC4)cc3OC)nc2N1C1CCCC1 | 0.867 | 0.956 | 0.455 | 2.45 | 2.89 | 2.99 | 2.76 | 2.22
13 | O=C(c1cc(Cc2n[nH]c(=O)c3ccccc23)ccc1F)N1CCN(C(=O)C2CC2)CC1 [olaparib] | 0.978 | 0.979 | 0.926 | 0.839 | 0.947 | 1.02 | 1.1 | 0.871
14 | CC[C@@H](C(=O)[C@@H](C)[C@@H](O)[C@H](C)[C@@H]1O[C@@H]([C@@H](CC)C(=O)O)CC[C@@H]1C)[C@H]1O[C@]2(C=C[C@@H](O)[C@]3(CC[C@@](C)([C@H]4CC[C@](O)(CC)[C@H](C)O4)O3)O2)[C@H](C)C[C@@H]1C [salinomycin] | 0.921 | 0.999 | 0.871 | 1.27 | 0.88 | 0.831 | 0.898 | 1.16
15 | Cc1cn(-c2cc(NC(=O)c3ccc(C)c(Nc4nccc(-c5cccnc5)n4)c3)cc(C(F)(F)F)c2)cn1 [nilotinib] | 0.834 | 0.742 | 0.537 | 0.816 | 1.47 | 1.48 | 1.53 | 1.51
16 | Cn1nnc2c(C(N)=O)ncn2c1=O [temozolomide] | 0.816 | 0.823 | 0.844 | 0.765 | 0.88 | 0.843 | 0.714 | 0.794
17 | CS(=O)(=O)c1ccc(C(=O)Nc2ccc(Cl)c(-c3ccccn3)c2)c(Cl)c1 | 1.07 | 0.954 | 0.96 | 0.872 | 1 | 0.969 | 1.01 | 1.07
18 | Oc1ccc(/C=C/c2cc(O)cc(O)c2)cc1 [resveratrol] | 0.896 | 0.898 | 0.856 | 0.905 | 1 | 1.24 | 0.916 | 1.28

Source: the supplement of paper PMC10412459
